Screens as filed in PubChem.
ALOX12 inh = Primary qHTS assay for inhibitors of human arachidonate 12S-lipoxygenase (ALOX12): Round 2; purified 12hLO, xylenol orange hydroperoxide absorbance; Potency, µM (highest dose often 108 µM), without a hit: top-dose activity change, negative = inhibition, actives largely listed as inhibitors; 580,000 compounds, 1.1% hits; Polyunsaturated fatty acid lipoxygenase ALOX12 (Homo sapiens), P18054; AID 1671190, 2021; also: potency is read from the fitted curve at half-maximal effect
Target sequence (P18054 whole entry, looked up): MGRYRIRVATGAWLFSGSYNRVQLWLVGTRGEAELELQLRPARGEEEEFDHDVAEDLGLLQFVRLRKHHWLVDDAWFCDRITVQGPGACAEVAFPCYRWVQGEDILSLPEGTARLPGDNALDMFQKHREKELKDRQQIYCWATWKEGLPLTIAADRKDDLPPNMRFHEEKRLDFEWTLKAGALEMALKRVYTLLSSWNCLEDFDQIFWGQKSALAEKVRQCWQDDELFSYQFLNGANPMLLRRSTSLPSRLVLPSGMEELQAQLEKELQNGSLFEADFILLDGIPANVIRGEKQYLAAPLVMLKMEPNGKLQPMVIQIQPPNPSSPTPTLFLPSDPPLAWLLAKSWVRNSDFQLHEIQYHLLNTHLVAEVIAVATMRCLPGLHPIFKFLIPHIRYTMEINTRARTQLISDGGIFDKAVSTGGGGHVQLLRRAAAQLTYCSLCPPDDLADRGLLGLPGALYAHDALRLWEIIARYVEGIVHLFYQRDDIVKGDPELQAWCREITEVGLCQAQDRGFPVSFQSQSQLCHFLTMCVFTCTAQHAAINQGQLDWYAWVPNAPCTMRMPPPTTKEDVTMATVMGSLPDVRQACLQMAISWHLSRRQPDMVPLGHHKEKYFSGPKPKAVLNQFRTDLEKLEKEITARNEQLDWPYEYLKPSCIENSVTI
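Hydroperoxide product was detected by ferrous iron/xylenol orange as the 573 to 405 nm absorbance ratio. Arachidonic acid at 40 uM (final) was turned over for 30 min at room temperature by 150 nM human 12hLO, pH 7.0 Hepes buffer, after 15 min compound preincubation.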
HT1080 IDH1KD tx = qHTS for induction of synthetic lethality in tumor cells producing 2HG: qHTS for the HT-1080-IDH1KD cell line; HT-1080 IDH1 knockdown viability, ATP luminescence, 48 h; Potency, µM (highest dose often 46.1 µM), without a hit: at the highest dose activity, negative = toxicity, most hits filed as cytotoxic; 360,000 compounds, 2% hits; AID 686971, 2013;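 also: potency is read from the fitted curve at half-maximal effect; 0% = DMSO wells and -100% = cell-free medium wells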
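In this qHTS, HT-1080 cells depleted of IDH1 are exposed for 48 h at 37 °C to compound titrations. Toxicity is scored from CellTiter-Glo luminescence, with DMSO as full viability and medium alone as none.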
TDP1 cell CPT = qHTS for Inhibitors of human tyrosyl-DNA phosphodiesterase 1 (TDP1): qHTS in cells in presence of CPT; 420,000 compounds, 12% hits; chicken DT40 Tdp1-/-;hTDP1 cells + 20 nM CPT, ATP luminescence, 48 h; Potency, µM (top dose mostly 46.2 µM), inactives show at the top dose activity change, negative = growth inhibition, most hits filed as inhibitors; also: potency is read from the fitted curve at half-maximal effect; nearly all actives have a fitted effect of over 55% in size
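Chicken DT40 Tdp1-/- cells stably complemented with human TDP1 were seeded at 400 cells/well in medium containing 20 nM camptothecin, exposed to pin-transferred compounds, and grown at 37 °C for at least 48 hr. Viability was read as ATP luminescence.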
HT1080NT lethal = qHTS for induction of synthetic lethality in tumor cells producing 2HG: qHTS for the HT-1080-NT fibrosarcoma cell line; HT-1080-NT fibrosarcoma viability, CellTiter-Glo ATP luminescence, 48 h; Potency, µM (titrated, usually from 46.1 µM), without a hit: at the top dose activity, negative = less viability, hits mostly cytotoxic; 360,000 compounds, 1.6% hits; AID 686970, 2013;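 also: NT is the 2HG producing partner of a matched IDH1 knockdown line; potency is read from the fitted curve at half-maximal effect; 0% = DMSO-treated cells and -100% = media-only wells without cells; nearly all actives have a fitted effect of over 55% in size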
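Read-out is CellTiter-Glo luminescence after 10 minutes at room temperature, following 48 hours' compound treatment of HT-1080-NT cells (750 cells/well, RPMI, 5% FBS, 37 degrees C).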
IL1B secr inh = qHTS for Inhibitors of Inflammasome Signaling: IL-1-beta AlphaLISA Primary Screen. THP-1 LPS/ATP IL-1B secretion, AlphaLISA, 16 h; hits give low values. AID 743279, 2014. activity change, % at 57.5 µM. 360,000 compounds, 4.7% hits; in the data active = activity change below about -50%; inconclusive = mostly about -30% to -49%
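Secreted IL-1B measured by AlphaLISA bead assay after 16 h compound exposure of THP-1 cells; compounds (final up to 57.5 uM) added 1 h before LPS (250 ng/mL) and ATP (1.25 mM) stimulation; lower signal means less secretion.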
DT40 TDP1 no CPT = qHTS for Inhibitors of human tyrosyl-DNA phosphodiesterase 1 (TDP1): qHTS in cells in absence of CPT; AID 686978, 2013; DT40 Tdp1-/- hTDP1 cells, no CPT, ATP luminescence, 48 h; Potency, µM (doses to about 46.2 µM), for the others: top-dose activity change, negative = growth inhibition, most hits filed as inhibitors; 420,000 compounds, 15% hits; also: potency is read from the fitted curve at half-maximal effect; nearly all actives have a fitted effect of over 55% in size
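A cellular qHTS used chicken DT40 cells lacking endogenous Tdp1 but carrying stably transfected human TDP1. Compounds were applied without camptothecin, and cell growth kinetics were judged by ATP-dependent luminescence after ≥48 hr.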
An asterisk follows results filed as active; i = inactive; ? = inconclusive; . = no result given; [ ] = another dose, or the depositor's remark. The sample as a whole holds a higher share of hits than the screen did. Unless noted, calls follow the shape of the dose curve; as a rule, active = well fitted curve in the direction sought with a large enough effect; inconclusive = small, poorly fitted or top-dose-only effect, or another doubt; inactive = no such curve, though single readings can be large; an effect the other way counts as inactive or inconclusive. Unless noted, % is scaled to controls: 0 for no effect and ±100 for the full control effect.

SMILES | ALOX12 inh | HT1080 IDH1KD tx | TDP1 cell CPT | HT1080NT lethal | IL1B secr inh | DT40 TDP1 no CPT
Cc1ccc(Cl)cc1N1CCN(C(c2ccc(C#N)cc2)c2nnnn2C2CCCC2)CC1 (configuration not stated) | -9% | 1% | -25% | 5% | -5 | -25%
OC(c1ccc2ccccc2c1)c1ncc(-c2cccc3ccccc23)[nH]1 (configuration not stated) | -5% | 26µM* | ? | 18µM* | ? | ?
Cc1cccc(C(=O)N2c3ncnn3C3(CCCCC3)[C@@H]3CCCC[C@@H]32)c1 | -29% | . | ? | . | . | 23µM*
COCCn1ccc2c(OCC(=O)Nc3cc(OC)ccc3OC)cccc2c1=O | 16% | -2% | ? | 0% | -10 | 15µM*
O=C(NCCc1ccccc1Cl)c1ccc2nc3ccccc3c(=O)n2c1 | 0% | 1% | 15µM* | 4% | -19 | ?
O=C(O)c1cccc(N/N=C/c2cccnc2)c1 | -16% | -10% | 5% | -13% | 7 | ?
COc1ccc(-c2cc3nc(C)c(CCC(=O)N4CCN(c5ccccc5F)CC4)c(C)n3n2)c(OC)c1 | -5% | . | ? | . | . | 29µM*
COc1ccccc1NC(=O)COC(=O)c1ccc2c(c1)OCCO2 | 1% | -1% | -13% | 1% | 23 | ?
CC(=O)N1c2ccc(S(=O)(=O)NCC3CCC(C(=O)N4CCCC(C)C4)CC3)cc2CC1C (configuration not stated) | 22% | -1% | 16µM* | 2% | -10 | ?
CCCCn1c(SCc2ccc(C(=O)OC)o2)nc2cc(S(N)(=O)=O)ccc21 | -29% | -4%[9.24 µM] | 3.3µM* | ? | -78* | 9.2µM*
CCN1C(=O)C2CC3(CCN(C(=O)c4sc(C)nc4C)CC3)CN2C1=O (configuration not stated) | 10% | . | . | . | . | .
CCC(C(=O)Nc1ccccc1Cl)n1nc(C)c2c(C)n(-c3ccccc3)nc2c1=O (configuration not stated) | 9% | ? | ? | 9% | -19 | ?
Cc1ccc(-n2c(SCC(=O)NC(=O)NCC(C)C)nnc2N2CCCCC2)cc1 | 23% | . | . | . | . | .
COc1ccc(-c2nn3c(=O)c(C)nnc3s2)cc1 | . | 2% | -3% | 3% | 20 | 11%
Cc1oc(-c2cccc(Cl)c2)nc1CN1CCCC(C(=O)NCc2ccc(F)cc2)C1 (configuration not stated) | 0% | . | 5.8µM* | . | . | 5.8µM*
CCOC(=O)C1=C(c2ccccc2)NC(=S)NC1c1cc([N+](=O)[O-])ccc1OC (configuration not stated) | 40µM* | -4% | -25% | -5% | -6 | ?
CCc1nc2c(OCCC3CCCCC3)cccn2c1N(C)C(=O)COc1ccccc1 | ? | 14% | 16µM* | 4% | 9 | ?
COc1c(N2CCN(C(=S)NCc3ccccc3)C(C)C2)c(F)cc2c(=O)c(C(=O)O)cn(C3CC3)c12 (configuration not stated) | 0% | 18µM* | ? | ? | -7 | 23µM*
COc1cc(NC(=O)C(C)Oc2ccccc2)c(OC)cc1NC(=O)c1ccccc1 (configuration not stated) | . | -11% | 21µM* | -2% | -17 | ?
Cc1cc(COc2ccc(S(=O)(=O)c3ccccc3)cc2)on1 | 13% | . | . | . | . | .
Cc1sc(NC(=O)C(C)C)c(C(=O)Nc2ccccc2)c1C | -34% | 9% | ? | -6% | 15 | 15µM*
N=C1SC(CC(=O)Nc2ccc([N+](=O)[O-])cc2)C(=O)N1c1ccccc1 (configuration not stated) | ? | ? | 0% | -21% | -73* | ?
COc1ccc(-c2csc3ncnc(N4CCN(S(=O)(=O)c5ccc(C(C)=O)cc5)CC4)c23)cc1 | -9% | ? | ? | -26% | -74* | ?
OC(CN1CCCCCC1)CN(c1ccccc1)c1ccccc1 (configuration not stated) | i | -3% | ? | 0% | 0 | ?
CCN(C(=O)C1CCC(CNS(=O)(=O)c2cccc3nsnc23)CC1)c1ccccc1 (configuration not stated) | -27% | . | ? | . | . | 23µM*
SMILES | ALOX12 inh | HT1080 IDH1KD tx | TDP1 cell CPT | HT1080NT lethal | IL1B secr inh | DT40 TDP1 no CPT
C=CCN1CCN(C(=O)CN2CC3CC(C2)[C@H]2CCCC(=O)N2C3)CC1 (some centres not stated) | 29% | . | . | . | . | .
CNC(=O)c1c(NC(=O)c2ccc(S(=O)(=O)N(C)c3ccccc3)cc2)sc2c1CCN(C(C)C)C2 | 0% | -1% | 18µM* | -4% | 43 | 18µM*
CCOc1ccc(S(=O)(=O)Nc2ccc(F)cc2)c(C)c1C | ? | 10µM* | 26µM* | 6%[9.24 µM] | 12 | 21µM*
Cc1onc(C(=O)N2C[C@@H](Oc3ccccc3)C[C@H]2C(=O)NC2CC2)c1Cn1cccn1 | -2% | . | . | . | . | .
CCCCOc1cccc(C(=O)NC(=S)Nc2cccc(NC(=O)c3ccccc3Cl)c2)c1 | 11µM* | -20% | ? | -7% | 25 | ?
Cc1nn2c(=O)cc(CSc3n[nH]c(-c4ccccc4)n3)nc2s1 | -26% | . | . | . | . | .
CCc1sc(C(=O)Nc2ccccc2N2CCOCC2)cc1C | 9% | 16% | 23µM* | 11% | -13 | ?
Cc1cc(C)nc(N2CCC(CNC(=O)CCc3ccccc3)CC2)n1 | 0% | 11% | ? | 0% | 33 | 21µM*
CCCNC(=O)N1CCCC(c2nc(-c3cccnc3)no2)CCNC(=O)CC1 (configuration not stated) | 68% | . | . | . | . | .
